14 compounds from PubChem BioAssay can be followed below.

Activity calls are given as the source filed them.

In assay [1] the test system is PRMT1 (protein arginine N-methyltransferase 1). Description: PRMT1 binders on small-molecule microarrays, primary screen, biochemical, small-molecule microarray, 635 nm fluorescence (AID 1088).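 Note: binding of Prmt1 protein to compounds spotted on small-molecule microarray slides.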 The conditions noted are these: small-molecule microarray binding, higher = more signal.
Assay [2] in a line: yeast growth modulation, basal conditions, primary screen, YJM789 clinical isolate, OD600, 24 h (AID 1089).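 Note: growth of clinical yeast isolate S. cerevisiae YJM 789 seeded 1000 cells per well; test concentration not given here.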 The conditions noted are these: S. cerevisiae YJM789 growth, higher = more signal, called active from +8 up or from −8 down.
Assay [3] can be described thus: fission yeast growth modulation, primary screen, strain 972, OD600, 24 h, no modulator (AID 1090).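 Note: basal condition with compound alone and no growth modifier present; test concentration not given here.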 The conditions noted are these: S. pombe 972 growth, higher = more signal, called active from +8 up or from −8 down.
Assay [4] is described as follows: S. cerevisiae growth modulation with rapamycin, primary screen, strain BY4716, OD600, 96 h (AID 1091). Note: test concentration not given here. The following applies: higher = more signal, called active from +8 up or from −8 down.
The target in assay [5] is Torsin-1A-interacting protein 2 (Homo sapiens) (UniProt Q8NFQ8). The experiment in a line: LULL1 binders on small-molecule microarray, primary screen, cell lysate, human LULL1 lysate, 635/667 nm fluorescence (AID 1092).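 Note: probe is lysate of COS7 cells overexpressing human LULL1; score merges per-feature 667 nm fluorescence with signal-to-noise.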 The conditions noted are these: hLULL1 lysate binding, 635 nm fluorescence, higher = more signal.
Assay [6] in a line: E. coli growth modulation, two-sided OD650, primary screen, E. coli filamentation project, strain DRC41, 24 h (AID 1093).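 Note: MC1000 strain lacking acrAB efflux and sulA so SOS filamentation is blocked; test concentration not given here.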 The conditions noted are these: OD650, 24 h, higher = more signal, called active from +8 up or from −8 down.
Assay [7] can be described thus: small-molecule microarray binders of probe aLefty2, primary screen, biochemical, biotinylated probe, 635/667 nm fluorescence (AID 1094).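 Note: score merges spot fluorescence near 667 nm with spot signal-to-noise ratio.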 The conditions noted are these: higher = more signal.
The test system of assay [8] is Noggin (protein binding on small-molecule microarray). Description: Noggin binders on small-molecule microarray, primary screen, biochemical, 635/667 nm fluorescence (AID 1095).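 Note: score merges 667 nm feature fluorescence with signal to noise over triplicate slides.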 The following applies: 635 nm fluorescence, higher = more signal.
Assay [9] deals with Neurogenic locus notch homolog protein 3 (Homo sapiens) (UniProt Q9UM47). Description: NOTCH3 binders on small-molecule microarray, primary screen, biochemical, 635/667 nm fluorescence (AID 1096). The following applies: NOTCH3 binding, 635 nm fluorescence, higher = more signal.
The nature of assay [10]: small-molecule microarray binders of probe aEGFR, primary screen, biochemical, biotinylated probe, 635/667 nm fluorescence (AID 1097).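 Note: probe is a biotinylated anti-EGFR antibody binding compounds printed on slides; score combines fluorescence near 667 nm and signal to noise of each spot.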 The conditions noted are these: higher = more signal.

Sequence of Neurogenic locus notch homolog protein 3 (Homo sapiens) (Q9UM47 whole entry, looked up): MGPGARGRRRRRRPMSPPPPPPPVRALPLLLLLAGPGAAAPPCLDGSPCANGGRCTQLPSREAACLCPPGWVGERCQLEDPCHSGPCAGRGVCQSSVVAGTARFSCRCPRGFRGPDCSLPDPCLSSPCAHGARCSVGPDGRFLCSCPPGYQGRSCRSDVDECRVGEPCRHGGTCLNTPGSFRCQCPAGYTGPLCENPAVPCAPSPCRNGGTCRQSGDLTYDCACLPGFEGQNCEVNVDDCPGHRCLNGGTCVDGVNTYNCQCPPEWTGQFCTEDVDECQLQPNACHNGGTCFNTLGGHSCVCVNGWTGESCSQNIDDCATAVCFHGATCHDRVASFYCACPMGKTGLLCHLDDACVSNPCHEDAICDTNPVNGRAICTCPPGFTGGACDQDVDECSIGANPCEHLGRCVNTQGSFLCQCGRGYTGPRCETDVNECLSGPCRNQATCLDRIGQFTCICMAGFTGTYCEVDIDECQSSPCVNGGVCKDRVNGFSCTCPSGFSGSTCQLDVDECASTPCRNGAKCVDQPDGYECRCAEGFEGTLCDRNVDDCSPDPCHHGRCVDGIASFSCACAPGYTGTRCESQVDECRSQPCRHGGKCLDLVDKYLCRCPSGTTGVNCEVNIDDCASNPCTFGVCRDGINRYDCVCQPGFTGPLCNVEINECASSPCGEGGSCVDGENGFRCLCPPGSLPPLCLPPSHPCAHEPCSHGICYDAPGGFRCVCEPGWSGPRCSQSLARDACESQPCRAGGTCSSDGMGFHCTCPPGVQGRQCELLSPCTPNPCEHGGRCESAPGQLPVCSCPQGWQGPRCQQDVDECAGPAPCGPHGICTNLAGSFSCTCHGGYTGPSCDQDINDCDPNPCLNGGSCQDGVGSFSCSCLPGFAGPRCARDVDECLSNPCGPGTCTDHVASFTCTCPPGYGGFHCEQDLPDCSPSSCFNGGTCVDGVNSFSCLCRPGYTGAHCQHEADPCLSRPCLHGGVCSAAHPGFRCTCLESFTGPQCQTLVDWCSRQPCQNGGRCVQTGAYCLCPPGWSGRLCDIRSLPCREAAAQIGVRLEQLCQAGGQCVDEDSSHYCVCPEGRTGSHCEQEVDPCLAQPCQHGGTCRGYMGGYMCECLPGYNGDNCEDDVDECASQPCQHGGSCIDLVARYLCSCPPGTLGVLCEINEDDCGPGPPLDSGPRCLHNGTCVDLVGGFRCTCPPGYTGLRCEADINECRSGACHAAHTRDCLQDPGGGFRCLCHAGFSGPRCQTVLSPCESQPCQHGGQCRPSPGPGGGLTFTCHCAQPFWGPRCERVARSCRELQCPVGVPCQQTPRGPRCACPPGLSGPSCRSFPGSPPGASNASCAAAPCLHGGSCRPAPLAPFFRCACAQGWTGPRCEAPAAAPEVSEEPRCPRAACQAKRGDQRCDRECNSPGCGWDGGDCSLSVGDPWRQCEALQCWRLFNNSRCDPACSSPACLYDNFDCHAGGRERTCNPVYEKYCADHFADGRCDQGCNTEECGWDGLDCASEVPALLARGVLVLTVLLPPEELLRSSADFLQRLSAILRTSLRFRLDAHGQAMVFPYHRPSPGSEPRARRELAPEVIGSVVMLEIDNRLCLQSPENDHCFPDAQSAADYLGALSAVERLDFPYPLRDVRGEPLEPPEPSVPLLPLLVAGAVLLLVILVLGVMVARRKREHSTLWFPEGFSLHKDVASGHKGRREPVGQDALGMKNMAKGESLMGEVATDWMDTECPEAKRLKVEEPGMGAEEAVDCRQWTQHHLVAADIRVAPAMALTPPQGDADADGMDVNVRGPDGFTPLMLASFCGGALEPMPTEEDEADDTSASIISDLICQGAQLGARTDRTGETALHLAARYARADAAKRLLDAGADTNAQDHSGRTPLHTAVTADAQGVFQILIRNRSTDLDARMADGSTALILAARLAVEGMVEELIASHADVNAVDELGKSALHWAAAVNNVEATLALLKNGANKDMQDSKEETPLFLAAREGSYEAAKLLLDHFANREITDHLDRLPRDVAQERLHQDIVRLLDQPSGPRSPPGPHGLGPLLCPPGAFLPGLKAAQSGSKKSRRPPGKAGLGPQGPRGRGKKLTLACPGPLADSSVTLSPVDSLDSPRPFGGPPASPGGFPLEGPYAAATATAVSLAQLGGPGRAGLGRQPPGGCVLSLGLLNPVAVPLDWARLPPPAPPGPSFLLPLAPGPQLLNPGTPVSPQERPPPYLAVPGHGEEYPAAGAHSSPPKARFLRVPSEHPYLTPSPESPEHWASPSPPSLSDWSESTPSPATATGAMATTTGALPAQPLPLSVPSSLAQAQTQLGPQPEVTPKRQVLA
Sequence of Torsin-1A-interacting protein 2 (Homo sapiens) (Q8NFQ8 whole entry, looked up): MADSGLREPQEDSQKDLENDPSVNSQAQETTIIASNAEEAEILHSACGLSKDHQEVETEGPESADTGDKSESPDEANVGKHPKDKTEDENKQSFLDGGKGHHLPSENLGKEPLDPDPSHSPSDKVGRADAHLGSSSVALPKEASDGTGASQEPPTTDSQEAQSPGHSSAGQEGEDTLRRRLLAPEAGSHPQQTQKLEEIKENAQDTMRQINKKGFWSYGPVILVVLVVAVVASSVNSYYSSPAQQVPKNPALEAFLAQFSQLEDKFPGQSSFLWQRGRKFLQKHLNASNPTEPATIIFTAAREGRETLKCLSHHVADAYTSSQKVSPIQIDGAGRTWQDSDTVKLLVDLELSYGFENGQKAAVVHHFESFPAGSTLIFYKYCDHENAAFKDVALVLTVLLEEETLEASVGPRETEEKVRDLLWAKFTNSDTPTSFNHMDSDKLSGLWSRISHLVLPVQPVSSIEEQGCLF

On to `COCCOC(=O)N1C(=O)[C@@]2(c3cc(C#CCNC(N)=O)ccc31)[C@H](c1ccc(O)cc1)N1[C@H](c3ccccc3)[C@H](c3ccccc3)OC(=O)[C@H]1[C@@H]2C(N)=O`, for which the composite z-score in [1] is -1.22; in assay [5], -0.841; in assay [7] it was -0.294; in [8], -1.99; in assay [9], -1.15; in assay [10], -0.406. Further, the z-score is 0.878 (inactive) in [2], 0.0929 (inactive) in assay [3], 0.374 (inactive) in [4] and 1.04 (inactive) in assay [6].
With `COc1ccc([Si](C)(C)[C@@H]2[C@@H](CCn3cc([C@H](O)c4ccccc4)nn3)O[C@]3(C(=O)N(Cc4cccc(N5C(=O)c6cccc7cccc5c67)c4)c4ccccc43)[C@H]2C)cc1`, the composite z-score in assay [1] is 0.645; in [5] it was 0.98; in [7], -0.139; in [8], -0.319; in [9], -0.048; in assay [10], -0.182. For the same compound, the z-score is 0.738 (inactive) in assay [2], 1.21 (inactive) in [3], 2.54 (inactive) in assay [4] and -0.143 (inactive) in [6].
For `[N-]=[N+]=Nc1ccccc1C[C@]1(C(=O)O)N=C(c2ccc(OCCCO)cc2)O[C@H]1c1ccccc1N=[N+]=[N-]`, the composite z-score in assay [1] was 1.43; in assay [5], 3.05; in assay [7], 0.376; in assay [8] it was -0.359; in assay [9], 0.942; in [10], 0.0729. Also, the z-score was -0.228 (inactive) in [2], -0.896 (inactive) in assay [3], -1.17 (inactive) in assay [4] and 0.814 (inactive) in [6].
Turning to `C=C(CCCC)C(=O)CC[C@@H](OC(=O)c1cccnc1)c1ccc(OCCO)cc1`, the composite z-score in [1] was 1.48; in [5], 1.18; in assay [7] it was -0.113; in assay [8], 1.93; in assay [9] it was 0.952; in assay [10] it was -0.0828. The z-score in [2] was -0.405 (inactive); in assay [3], -2.22 (inactive); in [4] it was -0.861 (inactive); in [6], -0.288 (inactive).
For the compound `COCCCNC(=O)[C@@]1(Sc2ccc(C)cc2)CC(=O)N(C(C)C)[C@@H]1c1ccc(CO)cc1I`, the composite z-score in [1] was 1.31; in assay [5], 2.53; in assay [7] it was -0.0225; in assay [8], -0.926; in assay [9], -0.365; in [10], -0.21. Also, the z-score in [2] was -0.436 (inactive); in [3] it was -2.98 (inactive); in assay [4] it was 0.445 (inactive); in [6] it was -2.04 (inactive).
Consider `CC(C)[Si]1(C(C)C)OCc2cc(-c3ccc(-c4ccc(Cl)c(Cl)c4)o3)nc(CCc3ccccc3)c21`, for which the composite z-score in assay [1] was -0.45; in assay [5], 0.797; in assay [7], -0.19; in assay [8], 0.0365; in [9], -0.428; in [10], -0.218. Besides, the z-score in assay [2] is -0.773 (inactive); in assay [3] it was -3.07 (inactive); in assay [4], 0.952 (inactive); in [6], 1.15 (inactive).
Consider `NC(=O)[C@@H]1[C@H]2C(=O)O[C@H](c3ccccc3)[C@H](c3ccccc3)N2[C@H](c2ccc(OCCO)cc2)[C@@]12C(=O)Nc1ccc(C#CCCO)cc12`, for which the composite z-score in assay [1] is 1.45; in [5], 1.85; in [7], 0.0847; in assay [8] it was -0.159; in assay [9] it was -0.0629; in [10], -0.0622. In addition, the z-score is 1.58 (inactive) in assay [2], 0.883 (inactive) in [3], 2.3 (inactive) in [4] and 0.459 (inactive) in assay [6].
For the compound `COc1ccc([Si](C)(C)[C@@H]2[C@@H](CC(=O)N3Cc4ccccc4C[C@H]3CO)O[C@]3(C(=O)N(c4ccccc4)c4ccccc43)[C@H]2C)cc1`, the composite z-score in assay [1] turned out to be 1.41; in assay [5], 1.88; in [7], 0.541; in assay [8], 1.71; in assay [9], 1.05; in assay [10], 0.13. In addition, the z-score was 1.18 (inactive) in assay [2], 1.4 (inactive) in assay [3], 2.93 (inactive) in [4] and 0.774 (inactive) in assay [6].
For `CC(C)=CCCC(C)=CC(O)C1C=CC2C(=O)N(c3ccccc3)C(=O)C2N1Nc1ccccc1F` (stereo not given), the composite z-score in assay [1] is 0.945; in assay [5], 2.41; in [7], -0.166; in assay [8], -0.0409; in [9], 0.761; in assay [10], -0.0828. Besides, the z-score is -1.23 (inactive) in [2], -0.347 (inactive) in assay [3], -0.707 (inactive) in [4] and 0.401 (inactive) in assay [6].
Consider `COc1ccc(CCNC(=O)[C@@]2(Cc3ccccc3I)c3ccccc3C(=O)N(Cc3ccccc3Cl)[C@H]2c2ccc(CO)cc2)cc1`, for which the composite z-score was 1.46 in [1]; 2.35 in [5]; 0.23 in assay [7]; -0.383 in [8]; 0.0854 in assay [9]; 0.0284 in [10]. Further, the z-score was -0.372 (inactive) in [2], -0.645 (inactive) in [3], -0.0387 (inactive) in [4] and -1.3 (inactive) in assay [6].
As to `Cc1ccc(S[C@]2(C(=O)NC(C)C)CC(=O)N(C(C)C)[C@@H]2c2ccc(CO)cc2I)cc1`, the composite z-score was 0.841 in assay [1]; 1.53 in assay [5]; -0.0654 in assay [7]; -0.337 in assay [8]; -0.196 in assay [9]; -0.144 in assay [10]. Also, the z-score is -0.466 (inactive) in assay [2], -0.222 (inactive) in [3], -0.294 (inactive) in assay [4] and 0.529 (inactive) in assay [6].
On to `[N-]=[N+]=Nc1ccccc1[C@@H]1OC(c2ccc(OCCCO)cc2)=N[C@]1(Cc1ccccc1)C(=O)NCc1ccccc1`, for which the composite z-score is 1.47 in assay [1]; 3.43 in assay [5]; 0.298 in assay [7]; 0.849 in [8]; 1.11 in [9]; 0.454 in assay [10]. Besides, the z-score in assay [2] is -1.79 (inactive); in assay [3] it was -0.27 (inactive); in [4], 3.07 (inactive); in assay [6] it was -0.0484 (inactive).
Take `COC(=O)C1=CC(CCCO)=CC(C)N(Cc2cccc(OC(F)(F)F)c2)C=C1C(=O)OC` (stereo not given): the composite z-score in assay [1] was 0.897; in [5] it was 2.65; in assay [7], -0.0712; in assay [8], -0.296; in assay [9], 0.532; in assay [10], -0.02. In addition, the z-score in assay [2] was -0.743 (inactive); in assay [3], -2.12 (inactive); in assay [4], 0.219 (inactive); in [6], -1.53 (inactive).
For the compound `O=C1C2C=CC(C(O)c3cccc(O)c3)N(Nc3ccccc3)C2C(=O)N1c1ccccc1` (stereo not given), the composite z-score in assay [1] was -0.413; in assay [5], 2.92; in assay [7] it was 0.005; in [8], -0.525; in assay [9], 0.535; in assay [10] it was -0.0416. For the same compound, the z-score was 0.629 (inactive) in assay [2], -0.581 (inactive) in assay [3], 0.299 (inactive) in assay [4] and -0.542 (inactive) in assay [6].
